Experimental data reported in PubChem BioAssay (NCATS).
“And” between values parts separate entries of the source, which are not always exact repeats. Equal entries are not always repeated. Records with an inconclusive call do not appear. Where a call stands in place of a potency, no number is given. Some compounds were tested as several samples or in several runs, with calls that do not always agree. A number with no mark means an inactive call. The source made the active and inactive calls. Calls come from the whole dose curve; as a rule, active = well fitted curve in the direction sought with a large enough effect; inconclusive = small, poorly fitted or top-dose-only effect, or another doubt; inactive = no such curve, though single readings can be large; an effect the other way counts as inactive or inconclusive.

Tests used:
CRL-7250 = normal cell line; test: Cytotoxic Profiling of Annotated Libraries Using Quantitative High-Throughput Screening (AID 1296008); details: Five cell lines viability, CellTiter-Glo ATP luminescence, 48-72 h; max response: stronger effect = lower value; note: nearly all actives have a fitted effect of over 60% in size
Outline: (§1)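 Compounds were pin-transferred onto cells and incubated 48 or 72 hr at 37 degree Celsius, 95% humidity. CellTiter-Glo was added, plates sat 10 min at room temperature, then ATP-coupled luminescence was imaged as the viability read-out.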

HEK293 = test: as above; details: Five cell lines viability, CellTiter-Glo ATP luminescence, 48-72 h; max response: stronger effect = lower value
Outline: as §1

HaCat [1] = test: as above; details: Five cell lines viability, CellTiter-Glo ATP luminescence, 48-72 h; max response: stronger effect = lower value
Outline: as §1

KB-3-1 = test: as above; details: Five cell lines viability, CellTiter-Glo ATP luminescence, 48-72 h; max response: stronger effect = lower value
Outline: as §1

NIH3T3 [2] = test: as above; details: Five cell lines viability, CellTiter-Glo ATP luminescence, 48-72 h; max response: stronger effect = lower value
Outline: as §1

HEK293T [3] = test: qHTS assay to identify novel small-molecules to repurpose for Merkel cell carcinoma treatment (AID 1296009); details: MCC and control cell lines, CellTiter-Glo viability, 72 h; at 44.8 µM (top of the series) unless noted; note: nearly all actives have a fitted effect of over 60% in size
Outline: (§2)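 Cells exposed to NPC (8-point) and MIPE (11-point) compound dilutions for 72 hr at 37 degree celsius; viability read by CellTiter-Glo luminescence, normalized to no-cell and DMSO in-plate controls.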

MCC-13 = test: as above; details: MCC and control cell lines, CellTiter-Glo viability, 72 h; series mostly up to 46 µM
Outline: as §2

MCC-26 = test: as above; details: MCC and control cell lines, CellTiter-Glo viability, 72 h; series mostly up to 46 µM
Outline: as §2

MKL-1 = test: as above; details: MCC and control cell lines, CellTiter-Glo viability, 72 h; series mostly up to 46 µM
Outline: as §2

WaGa = test: as above; details: MCC and control cell lines, CellTiter-Glo viability, 72 h; series mostly up to 46 µM
Outline: as §2

C33A = test: Primary qHTS to identify gynecologic anti-cancer compounds using libraries of approved drugs and bioactive compounds (AID 1345084); details: Gynecologic cancer cell panel viability, ATPlite luminescence, 48 h; series mostly up to 57.5 µM; note: nearly all actives have a fitted effect of over 55% in size
Outline: (§3)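 In this quantitative HTS, cell killing is estimated from loss of ATP-dependent luciferase light. Cells see five compound concentrations over a 48 h exposure.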

CASKI = test: as above; details: Gynecologic cancer cell panel viability, ATPlite luminescence, 48 h; series mostly up to 57.5 µM
Outline: as §3

Es-2 = test: as above; details: Gynecologic cancer cell panel viability, ATPlite luminescence, 48 h; series mostly up to 57.5 µM
Outline: as §3

HeLa = test: as above; details: Gynecologic cancer cell panel viability, ATPlite luminescence, 48 h; series mostly up to 57.5 µM
Outline: as §3

Hek293T [4] = test: as above; details: Gynecologic cancer cell panel viability, ATPlite luminescence, 48 h, control line for the selectivity index; series mostly up to 57.5 µM
Outline: as §3

MKL-2 = test: qHTS assay to identify novel small-molecules to repurpose for Merkel cell carcinoma treatment (AID 1296009); details: MCC and control cell lines, CellTiter-Glo viability, 72 h; series mostly up to 46 µM; note: nearly all actives have a fitted effect of over 60% in size
Outline: as §2

UISO = test: as above; details: MCC and control cell lines, CellTiter-Glo viability, 72 h; series mostly up to 46 µM
Outline: as §2

HACAT [5] = test: as above; details: MCC and control cell lines, CellTiter-Glo viability, 72 h; series mostly up to 44.8 µM
Outline: as §2

CAOV3 = test: Primary qHTS to identify gynecologic anti-cancer compounds using libraries of approved drugs and bioactive compounds (AID 1345084); details: Gynecologic cancer cell panel viability, ATPlite luminescence, 48 h; series mostly up to 57.5 µM; note: nearly all actives have a fitted effect of over 55% in size
Outline: as §3

NIH3T3 [6] = test: qHTS assay to identify novel small-molecules to repurpose for Merkel cell carcinoma treatment (AID 1296009); details: MCC and control cell lines, CellTiter-Glo viability, 72 h; at 44.8 µM (top of the series) unless noted; note: nearly all actives have a fitted effect of over 60% in size
Outline: as §2
Potency is the fitted concentration of half-maximal effect.

For `CN(C)CC(C)(C)CNc1nn2c(-c3ccccc3)nnc2cc1C1CCC1`, the max response (CRL-7250) was -13.8%, the outcome (CRL-7250) was “inactive” and the Potency (HEK293) was 4.18 µM (active). The outcome (HEK293) was “inactive”, the max response (HaCat [1]) was -29.4% and -5.55% and the max response (KB-3-1) was 9%. For the same compound, the outcome (KB-3-1) was “inactive”, the max response (NIH3T3 [2]) was -0.774% and the outcome (HEK293T [3]) was “inactive”. The Potency (MCC-13) was “inactive”, the Potency (MCC-26) was “inactive” and the Potency (MKL-1) was 0.935 µM (active). The Potency (WaGa) was 0.662 µM (active), the Potency (C33A) was “inactive” and the Potency (CASKI) was “inactive”. The Potency (Es-2) was “inactive”, the Potency (HeLa) was “inactive” and the Potency (Hek293T [4]) was “inactive”.

With `CC(C)CC(=O)Nc1n[nH]c2c1CN(C(=O)C1CCN(C)CC1)C2(C)C` the Potency (CRL-7250) was 1.48 µM (active), the max response (CRL-7250) was -90.6% and the Potency (HEK293) was 372 nM (active) and 326 nM (active). The Potency (HaCat [1]) was 9.35 µM (active) and 2.31 µM (active), the Potency (KB-3-1) was 2.35 µM (active) and 2.91 µM (active) and the Potency (NIH3T3 [2]) was 16.6 µM (active). The Potency (MCC-13) was “inactive”, the Potency (MCC-26) was 18.7 µM (active) and the Potency (MKL-2) was 2.64 µM (active). The Potency (UISO) was 5.26 µM (active), the Potency (C33A) was 6.31 µM (active) and the Potency (Es-2) was 7.08 µM (active). The Potency (HeLa) was 3.16 µM (active) and the Potency (Hek293T [4]) was 3.98 µM (active).

In the case of `COc1ccc2c(OCc3nnc4ccc(-c5ccccc5)nn34)ccnc2c1`, the max response (CRL-7250) is reported as -1.03%, the outcome (CRL-7250) is reported as “inactive” and the outcome (HEK293) is reported as “inactive”. The outcome (HaCat [1]) was “inactive”, the max response (KB-3-1) was -1.11% and 9.78% and the max response (NIH3T3 [2]) was -4.81% and -9.25%. For the same compound, the Potency (HACAT [5]) was “inactive”, the outcome (HEK293T [3]) was “inactive” and the Potency (MCC-13) was “inactive”. For the same compound, the Potency (MCC-26) was “inactive”, the Potency (MKL-1) was “inactive” and the Potency (MKL-2) was “inactive”. The Potency (UISO) was “inactive”, the Potency (WaGa) was “inactive” and the Potency (C33A) was “inactive”. For the same compound, the Potency (CAOV3) was “inactive”, the Potency (CASKI) was “inactive” and the Potency (Es-2) was “inactive”. For the same compound, the Potency (HeLa) was “inactive” and the Potency (Hek293T [4]) was “inactive”.

With `COc1ccc(-n2nc(C(N)=O)c3c2C(=O)N(c2ccc(N4CCCCC4=O)cc2)CC3)cc1` the max response (CRL-7250) was -14% and -8.05%, the max response (HEK293) was 2.24% and the max response (HaCat [1]) was -4.25%. The outcome (HaCat [1]) was “inactive”, the max response (KB-3-1) was 6.22% and -0.472% and the max response (NIH3T3 [2]) was -1.07% and 4.24%. For the same compound, the Potency (HACAT [5]) was “inactive”, the Potency (MCC-13) was “inactive” and the Potency (MKL-1) was “inactive”. The Potency (MKL-2) was “inactive”, the Potency (UISO) was “inactive” and the Potency (WaGa) was “inactive”. For the same compound, the Potency (C33A) was “inactive”, the Potency (CASKI) was “inactive” and the Potency (Es-2) was “inactive”. For the same compound, the Potency (HeLa) was “inactive” and the Potency (Hek293T [4]) was “inactive”.

In the case of `O=C1CCC[C@@H]2[C@H]3CCC[N+]4([O-])CCC[C@@H](CN12)[C@@H]34` (stereo partly drawn), the max response (CRL-7250) is reported as 2.61%, the outcome (CRL-7250) is reported as “inactive” and the max response (HEK293) is reported as 0.171%. The max response (HaCat [1]) was 2.01%, the outcome (HaCat [1]) was “inactive” and the max response (KB-3-1) was -0.364% and 8.14%. For the same compound, the max response (NIH3T3 [2]) was -2.91%, the outcome (NIH3T3 [2]) was “inactive” and the Potency (HACAT [5]) was “inactive”. For the same compound, the Potency (MCC-13) was “inactive”, the Potency (MKL-1) was “inactive” and the Potency (MKL-2) was “inactive”. For the same compound, the outcome (NIH3T3 [6]) was “inactive”, the Potency (UISO) was “inactive” and the Potency (WaGa) was “inactive”. The Potency (C33A) was “inactive”, the Potency (CAOV3) was “inactive” and the Potency (CASKI) was “inactive”. The Potency (Es-2) was “inactive”, the Potency (HeLa) was “inactive” and the Potency (Hek293T [4]) was “inactive”.

In the case of `Cn1c(CNc2ccc(C(=N)N)cc2)nc2cc(C(=O)N(CCC(=O)O)c3ccccn3)ccc21`, the Potency (CRL-7250) is reported as 7.24 µM (active), the max response (CRL-7250) is reported as -5.55% and the max response (HEK293) is reported as -4.52%. For the same compound, the max response (HaCat [1]) was -0.657% and -2.49%, the max response (KB-3-1) was -2.52% and the outcome (KB-3-1) was “inactive”. For the same compound, the outcome (NIH3T3 [2]) was “inactive”, the Potency (MCC-13) was “inactive” and the Potency (MKL-1) was “inactive”. The Potency (MKL-2) was “inactive”, the outcome (NIH3T3 [6]) was “inactive [at 17.4 µM]” and the Potency (UISO) was “inactive”. The Potency (WaGa) was “inactive”, the Potency (C33A) was “inactive” and the Potency (CASKI) was “inactive”. For the same compound, the Potency (Es-2) was “inactive”, the Potency (HeLa) was “inactive” and the Potency (Hek293T [4]) was “inactive”.

In the case of `OCc1ccc(-c2ccc(-c3ccc(CO)s3)o2)s1`, the max response (CRL-7250) is reported as -8.37%, the Potency (HEK293) is reported as 0.142 µM (active) and the max response (HaCat [1]) is reported as 4.62%. The outcome (HaCat [1]) was “inactive”, the Potency (KB-3-1) was 2.82 µM (active) and the max response (KB-3-1) was -70.8%. The max response (NIH3T3 [2]) was -23.8%, the Potency (HACAT [5]) was “inactive” and the Potency (MCC-26) was “inactive”. The Potency (C33A) was “inactive”, the Potency (CAOV3) was 0.199 µM (active) and the Potency (HeLa) was “inactive”. The Potency (Hek293T [4]) was 1.41 µM (active).

With `Cc1c(Cn2c(C)nc3c(C(=O)O)cc(N4CCOCC4)cc32)cccc1C(F)(F)F` the max response (CRL-7250) was -5.25%, the max response (HEK293) was -8.46% and the outcome (HEK293) was “inactive”. The outcome (HaCat [1]) was “inactive”, the max response (KB-3-1) was 6.95% and the outcome (KB-3-1) was “inactive”. The max response (NIH3T3 [2]) was 3.21% and -3.58%, the Potency (HACAT [5]) was “inactive” and the outcome (HEK293T [3]) was “inactive”. The Potency (MCC-13) was “inactive”, the Potency (MCC-26) was “inactive” and the Potency (MKL-1) was “inactive”. The Potency (MKL-2) was “inactive”, the Potency (UISO) was “inactive” and the Potency (WaGa) was “inactive”. The Potency (C33A) was “inactive”, the Potency (CAOV3) was “inactive” and the Potency (CASKI) was “inactive”. For the same compound, the Potency (Es-2) was “inactive”, the Potency (HeLa) was “inactive” and the Potency (Hek293T [4]) was “inactive”.

For `COc1cccc(Nc2c(C(N)=O)cnc3c(C)cc(S(=O)(=O)c4cccc(C(=O)N(C)C)c4)cc23)c1`, the max response (CRL-7250) was -20.3%, the outcome (CRL-7250) was “inactive” and the Potency (HEK293) was 12.9 µM (active). For the same compound, the max response (HaCat [1]) was 2.69%, the max response (KB-3-1) was -2.62% and -18.7% and the max response (NIH3T3 [2]) was -0.878%. For the same compound, the Potency (MCC-13) was “inactive”, the Potency (MCC-26) was “inactive” and the Potency (MKL-1) was “inactive”. For the same compound, the Potency (MKL-2) was “inactive”, the Potency (UISO) was “inactive” and the Potency (WaGa) was “inactive”. For the same compound, the Potency (C33A) was “inactive”, the Potency (CASKI) was “inactive” and the Potency (Es-2) was “inactive”. For the same compound, the Potency (HeLa) was “inactive” and the Potency (Hek293T [4]) was “inactive”.

For `O=C(O)CCCc1c[nH]c2ccccc12`, the max response (CRL-7250) was -4.82%, the outcome (CRL-7250) was “inactive” and the max response (HEK293) was -0.171% and -7.8%. The max response (HaCat [1]) was 4.3% and 3.03%, the max response (KB-3-1) was 0.51% and the outcome (KB-3-1) was “inactive”. The max response (NIH3T3 [2]) was -1.55% and 2.66%, the Potency (MCC-13) was “inactive” and the Potency (MCC-26) was “inactive”. The Potency (MKL-1) was “inactive”, the Potency (MKL-2) was “inactive” and the Potency (UISO) was “inactive”. The Potency (WaGa) was “inactive”, the Potency (C33A) was “inactive” and the Potency (CAOV3) was “inactive”. The Potency (CASKI) was “inactive”, the Potency (Es-2) was “inactive” and the Potency (HeLa) was “inactive”. For the same compound, the Potency (Hek293T [4]) was “inactive”.
